{"source": "PubChem BioAssay AID2280", "about": "(The Scripps Research Institute Molecular Screening Center, 2010)", "note": "About 1,400 (0.44%) of roughly 320,000 compounds were called active. This excerpt belongs to a sample that is enriched for actives. A number with no mark means an inactive call.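 The calls were made as follows: active = percent inhibition above a per-plate cutoff, the plate mean of test compounds plus 3 SD (cut at about 30% in these data); inactive = the rest.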", "data": [{"biological_target": "Female germline-specific tumor suppressor gld-1 (Caenorhabditis elegans) (UniProt Q17339)", "sequence (Q17339 whole entry, looked up)": "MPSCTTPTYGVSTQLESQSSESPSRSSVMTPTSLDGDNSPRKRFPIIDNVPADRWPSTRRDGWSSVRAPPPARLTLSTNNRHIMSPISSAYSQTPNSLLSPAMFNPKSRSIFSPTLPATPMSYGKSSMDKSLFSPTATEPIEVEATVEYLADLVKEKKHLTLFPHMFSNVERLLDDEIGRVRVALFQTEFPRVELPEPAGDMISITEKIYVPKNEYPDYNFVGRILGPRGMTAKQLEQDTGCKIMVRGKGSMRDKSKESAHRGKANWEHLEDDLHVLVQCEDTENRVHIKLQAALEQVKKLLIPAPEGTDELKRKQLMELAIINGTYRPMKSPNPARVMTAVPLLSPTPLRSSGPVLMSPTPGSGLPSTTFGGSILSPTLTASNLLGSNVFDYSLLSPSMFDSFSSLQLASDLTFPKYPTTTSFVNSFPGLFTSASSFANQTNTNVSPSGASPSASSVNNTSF", "assay": "GLD-1/TGE RNA complex disruptors, primary screen, biochemical, fluorescence polarization (AID 2280);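 also: 0% = DMSO wells with GLD-1 and probe and 100% = wells lacking GLD-1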", "conditions": "purified GLD-1 + fluorescein TGE RNA, at 5.96 µM, stronger effect = higher value", "values": [{"molecule": "COc1ccc(CCNS(=O)(=O)c2cc3c(cc2C)NC(=O)CO3)cc1OC", "inhibition": "5.55%"}, {"molecule": "CCOC(=O)N1CCN(c2cc(C)c([N+](=O)[O-])cc2F)CC1", "inhibition": "-3.69%"}, {"molecule": "COc1ccccc1CNC(=O)c1ccc(Cl)c(S(=O)(=O)N2CCCC2)c1", "inhibition": "0.54%"}, {"molecule": "COc1ccc(Nc2ccc([N+](=O)[O-])cn2)cn1", "inhibition": "44.7% (active)"}, {"molecule": "C=CCN1C=C2C(=O)C(C)(OC(=O)CCc3ccccc3)C(=O)C=C2C=C1c1ccc(C#N)cc1", "note": "(configuration not stated)", "inhibition": "18.7%"}, {"molecule": "COc1cccc(NC(=S)N(CCc2c(C)[nH]c3ccccc23)Cc2ccco2)c1", "inhibition": "2.83%"}, {"molecule": "CNC(=S)NNC(=O)c1oc2nc(-c3ccccc3)cc(-c3ccco3)c2c1N", "inhibition": "38.9% (active)"}, {"molecule": "CCOc1ccc(C2=CC(c3ccccc3)n3ncnc3N2)cc1", "note": "(configuration not stated)", "inhibition": "11.7%"}, {"molecule": "COC(=O)c1ccc(SCc2ccccc2)nc1", "inhibition": "-5.64%"}, {"molecule": "COC(=O)c1cn(C)c2ccc(S(=O)(=O)N3CC(C)CC(C)C3)cc2c1=O", "note": "(configuration not stated)", "inhibition": "3.86%"}, {"molecule": "CC(=O)Nc1nc2ccccc2n1Cc1ccc(C)cc1", "inhibition": "0.42%"}, {"molecule": "Cc1cccc(OCC(=O)NCC(=O)N/N=C/c2ccc(N(C)C)cc2)c1", "inhibition": "1.86%"}, {"molecule": "O=C(CN1CCN(Cc2ccc(F)cc2Cl)C1=O)NCc1cccs1", "inhibition": "5.83%"}, {"molecule": "COc1ccc(OCCCn2cccc2/C=C2/C(=N)N3OC(C)=CC3=NC2=O)cc1", "inhibition": "3.29%"}, {"molecule": "O=C(NCCN1CCOCC1)[C@H](Cc1ccccc1)N1C(=O)c2ccccc2C1=O", "inhibition": "5.89%"}, {"molecule": "COC(=O)c1sccc1NN1C(=O)c2ccccc2C1=O", "inhibition": "4.27%"}, {"molecule": "C=CCN(Cc1nc(-c2cc(OC)c3c(c2)OCO3)oc1C)C1CCS(=O)(=O)C1", "note": "(configuration not stated)", "inhibition": "3%"}, {"molecule": "O=C(COC(=O)c1cc[n+]([O-])cc1)Nc1ccc(Cl)c(C(F)(F)F)c1", "inhibition": "8.04%"}, {"molecule": "O=C(NC1CCCC1)C(=O)c1c[nH]c2ccccc12", "inhibition": "6.85%"}, {"molecule": "Cc1ccc(CNC(=O)c2cccc3c2C(=O)c2ccc(N4CCC(C)CC4)cc2S3(=O)=O)cc1", "inhibition": "124% (active)"}, {"molecule": "COC(=O)c1sc(-c2ccc(C(C)(C)C)cc2)cc1NC(=O)/C=C/C(=O)O", "inhibition": "-0.27%"}, {"molecule": "C=CCC(NC(=O)Cc1ccccc1)C(=O)NCCC", "note": "(configuration not stated)", "inhibition": "-2.12%"}, {"molecule": "CCN(CC(=O)Nc1ccccc1OC)C(=O)CC1CC2CCC1C2", "note": "(configuration not stated)", "inhibition": "-0.14%"}, {"molecule": "Cc1ccc(/C=N/NC(=O)COc2ccccc2-c2ccccc2)cc1", "inhibition": "52.5% (active)"}, {"molecule": "COc1ccc(C2C=C(c3ccc(Br)cc3)Nc3nc(NS(C)(=O)=O)nn32)cc1", "note": "(configuration not stated)", "inhibition": "155% (active)"}, {"molecule": "COC/C=C/C1=CC2=CC(=O)C(C)(OC(=O)CCC(=O)OC)C(=O)C2=CO1", "note": "(configuration not stated)", "inhibition": "46.7% (active)"}, {"molecule": "O=C(c1ccc(F)c(S(=O)(=O)N2CCOCC2)c1)N(CCc1ccccc1)Cc1ccccc1", "inhibition": "18.5%"}, {"molecule": "CCCCn1ccnc1C(=O)c1cccc(S(=O)(=O)N2c3ccccc3CC2C)c1", "note": "(configuration not stated)", "inhibition": "0.24%"}, {"molecule": "Cc1ccc(CNC(=O)CC(NC(=O)c2ccccc2)c2ccccc2)cc1", "note": "(configuration not stated)", "inhibition": "6.67%"}, {"molecule": "COc1cc(C(=O)NCc2ccc3c(c2)cc(C)n3C)cc(OC)c1OC", "inhibition": "34.8% (active)"}, {"molecule": "CC(C)(C)NC(=O)CN1CCC(NC(=O)C23CC4CC(CC(C4)C2)C3)CC1", "inhibition": "-2.46%"}, {"molecule": "CN(CCOc1ccccc1)C(=O)c1cc(-c2ccco2)nc2ccccc12", "inhibition": "44.1% (active)"}, {"molecule": "N[C@@H](Cc1ccccc1)C(=O)N1CCOCC1", "inhibition": "10.2%"}, {"molecule": "Cc1ccc(/C=C(\\C#N)C(=O)Nc2cccc3ncccc23)o1", "inhibition": "59.6% (active)"}, {"molecule": "COc1cc(NC(=O)COC(=O)c2ccc([N+](=O)[O-])s2)cc(OC)c1OC", "inhibition": "4.4%"}, {"molecule": "N#CCCN(C(=O)COC(=O)c1ccc2c(c1)OCCO2)c1ccccc1", "inhibition": "0.3%"}, {"molecule": "CC(C)(C)CN1CCNC(=O)C1CC(=O)NC1Cc2ccccc2C1", "note": "(configuration not stated)", "inhibition": "8.53%"}, {"molecule": "Cc1cc(N2C(=O)C(O)=C(C(=O)c3ccc(C)o3)C2c2ccc(OCc3ccccc3)cc2)no1", "note": "(configuration not stated)", "inhibition": "12.7%"}, {"molecule": "Cc1ccc(C2(C)NC(=O)N(CC(=O)N3CC(=O)Nc4ccccc43)C2=O)cc1", "note": "(configuration not stated)", "inhibition": "-0.04%"}, {"molecule": "CC(C)n1cnc2c(NCc3ccccc3)cc(N[C@@H](CO)Cc3ccccc3)cc21", "inhibition": "43.8% (active)"}, {"molecule": "NC(=O)c1ccc(-c2csnn2)cc1", "inhibition": "-0.25%"}, {"molecule": "CSc1ccccc1NC(=O)C(C)N1C(=O)c2ccccc2S1(=O)=O", "note": "(configuration not stated)", "inhibition": "-0.85%"}, {"molecule": "N/C(=N\\OC(=O)CCn1cccc(C(F)(F)F)c1=O)c1ccc(OC(F)(F)F)cc1", "inhibition": "-1.66%"}, {"molecule": "Cc1cc(N2CCN(S(=O)(=O)c3ccc(C)c(C)c3)CC2)c2ccccc2n1", "inhibition": "1.62%"}, {"molecule": "FC(F)(F)c1cccc(Nc2ncnc3ccccc23)c1", "inhibition": "8.73%"}, {"molecule": "O=C1c2ccccc2C(=O)c2c1cccc2N1CCN(Cc2ccccc2)CC1", "inhibition": "0.8%"}, {"molecule": "CCOC(=O)c1cnc(SC)nc1Sc1ccc(Cl)cc1Cl", "inhibition": "6.36%"}, {"molecule": "O=C1c2ccccc2C(=O)c2c1cccc2N1CCN(C/C=C/c2ccccc2)CC1", "inhibition": "9.38%"}, {"molecule": "COC(=O)C1=C(NC(=O)C(C)(C)C)CCS1", "inhibition": "5.48%"}, {"molecule": "COc1cc2c(cc1NC(=O)COC(=O)/C=C/c1ccccc1)oc1ccccc12", "inhibition": "1.91%"}, {"molecule": "CC(C)n1cnc2c(NCc3ccccc3)cc(OCC3CCN(C)CC3)cc21", "inhibition": "-21.3%"}, {"molecule": "O=C(c1cc(=O)c2ccccc2o1)N1CCN(c2ccccc2)CC1", "inhibition": "-3.54%"}, {"molecule": "CCNS(=O)(=O)c1ccc(CCC(=O)N2CCN(c3cc(Cl)ccc3C)CC2)cc1", "inhibition": "1.35%"}, {"molecule": "COCCn1c(SCC(=O)N2CCCCCC2)nc2c(c1=O)SCC2", "inhibition": "-2.72%"}, {"molecule": "COc1ccccc1C(=O)N(C1=NC(C)CS1)c1ccc(Cl)cc1", "note": "(configuration not stated)", "inhibition": "5.47%"}, {"molecule": "O=C(COC(=O)c1ccncc1)Nc1ccc2c(c1)OCO2", "inhibition": "-0.85%"}, {"molecule": "Cc1oc2c(c1C(=O)N1CCOCC1)C(=O)c1ccccc1C2=O", "inhibition": "-4.37%"}, {"molecule": "O=C(c1cnccn1)N1CCN(S(=O)(=O)c2cccc(Cl)c2)CC1", "inhibition": "3.23%"}, {"molecule": "O=C(O)c1cc(Cl)c(Cl)cc1C(=O)Nc1cccc2ncccc12", "inhibition": "7.15%"}, {"molecule": "CC1CCCC(NC(=O)c2cccc(N3CCCC3=O)c2)C1C", "note": "(configuration not stated)", "inhibition": "2.8%"}, {"molecule": "O=[N+]([O-])/C=C/c1ccc2c(ccn2Cc2ccccc2)c1", "inhibition": "7.04%"}, {"molecule": "COc1cc(C2C(C(=O)c3ccco3)=C(O)C(=O)N2c2cc(C)on2)ccc1OCc1ccccc1", "note": "(configuration not stated)", "inhibition": "-1.87%"}, {"molecule": "CC(C)(C)OC(=O)NCCCC1=CC2=CC(=O)C(C)(OC(=O)c3ccco3)C(=O)C2=CO1", "note": "(configuration not stated)", "inhibition": "86.5% (active)"}, {"molecule": "CCOC(=O)c1cc(C#N)c(N2CCCCC2)nc1-c1ccccc1", "inhibition": "-3.77%"}, {"molecule": "CCOc1ccc2nc(N3CCCN(C(=O)Nc4ccccc4C)CC3)c(C#N)cc2c1", "inhibition": "42% (active)"}, {"molecule": "Cc1ccc(C(=O)NC(=S)Nc2ccccc2C)cc1", "inhibition": "-1.38%"}, {"molecule": "CS(=O)(=O)c1ccc(C(=O)NNC(=O)c2cccs2)cc1", "inhibition": "1.25%"}, {"molecule": "CN(C(=O)COC(=O)c1cc(-c2ccco2)nc2ccccc12)C1CCS(=O)(=O)C1", "note": "(configuration not stated)", "inhibition": "24.7%"}, {"molecule": "COc1ccc(C)cc1S(=O)(=O)N1CCN(S(=O)(=O)c2cc(C(=O)O)ccc2C)CC1", "inhibition": "-3.62%"}, {"molecule": "Cc1ccc(CNC(=O)c2ccc3c(c2)S(=O)(=O)c2ccccc2C3=O)cc1", "inhibition": "-2.48%"}, {"molecule": "Cc1ccc(S(=O)(=O)c2c[nH]c3ccc(Cl)cc3c2=O)cc1", "inhibition": "1.43%"}, {"molecule": "COc1ccc(NS(=O)(=O)c2ccc(F)cc2F)cn1", "inhibition": "-1.42%"}, {"molecule": "N#CC1=C(N)C(C#N)(C#N)[C@H](c2ccsc2)[C@H]2COCC=C12", "inhibition": "34.7% (active)"}, {"molecule": "Cc1cnc(CN(C)C(=O)CC2C(=O)NCCN2Cc2cccc(F)c2F)[nH]1", "note": "(configuration not stated)", "inhibition": "9.56%"}, {"molecule": "CC1(C)CC[C@]2(C(=O)O)CC[C@]3(C)C(=CCC4[C@@]5(C)CC[C@H](O)C(C)(C)C5[C@H](O)C[C@]43C)[C@@H]2C1", "note": "(some centres not stated)", "inhibition": "1.49%"}, {"molecule": "N#C/C(=C(\\O)C(F)(F)F)c1nnc2n1CCCCC2", "inhibition": "51.1% (active)"}, {"molecule": "O=[N+]([O-])c1ccc(F)cc1Oc1nc(-c2cccnc2)nc2ccccc12", "inhibition": "-1.37%"}, {"molecule": "O=c1[nH]cccc1-c1nc2ccccc2n1Cc1ccc(Cl)cc1", "inhibition": "45% (active)"}, {"molecule": "Cc1ccc2nc(N3C(=O)C(O)=C(C(=O)c4ccco4)C3c3cccc(O)c3)sc2c1", "note": "(configuration not stated)", "inhibition": "0.27%"}, {"molecule": "COc1ccccc1C1CCN(c2ccc([N+](=O)[O-])cn2)CC1", "inhibition": "3.13%"}, {"molecule": "CC[N+](C)(CC)CCC[n+]1c(-c2ccccc2)c2cc(N)ccc2c2ccc(N)cc21", "inhibition": "62.4% (active)"}, {"molecule": "CC(OC(=O)c1ccc2noc(-c3ccccc3)c2c1)C(N)=O", "note": "(configuration not stated)", "inhibition": "6.97%"}, {"molecule": "CC(C)(C)c1ccc(Cn2nnc3c(=O)[nH]c(C4CCCN(C(=O)c5ccco5)C4)nc32)cc1", "note": "(configuration not stated)", "inhibition": "4.28%"}, {"molecule": "COC(=O)CCCC1=CC2=CC(=O)C(C)(OC(=O)c3cccs3)C(=O)C2=CN1CC(C)C", "note": "(configuration not stated)", "inhibition": "5.88%"}, {"molecule": "CC(C)c1nc2sc3c(c2c(=O)n1N)CC(C)(C)OC3", "inhibition": "2.68%"}, {"molecule": "CCOc1ccc(NC(=O)CSc2ncnc3c2sc2ccccc23)cc1", "inhibition": "7.48%"}, {"molecule": "COc1ccccc1C(=O)Nc1nc2nc(-c3ccccc3)cc(=O)n2[nH]1", "inhibition": "0.62%"}, {"molecule": "CC1=CC2=NC(=O)/C(=C/c3coc4ccccc4c3=O)C(=N)N2O1", "inhibition": "32.9% (active)"}, {"molecule": "CCOc1ccc(N2CC(C(=O)NCCN3C(=O)S/C(=C\\c4cccnc4)C3=O)CC2=O)cc1", "note": "(configuration not stated)", "inhibition": "-0.09%"}, {"molecule": "CSc1ccc(S(=O)(=O)N2CCC(C(=O)NCc3ccncc3)CC2)cc1", "inhibition": "-3.16%"}, {"molecule": "CSc1cccc(NC(=O)CN2C(=O)COc3ccc(S(=O)(=O)N4CCOCC4)cc32)c1", "inhibition": "-0.09%"}, {"molecule": "COc1cc(S(=O)(=O)N2CCN(C(=O)C3CC3)CC2)ccc1NC(C)=O", "inhibition": "3.97%"}]}]}
